PLK1 PBD inh: PLK1 (human) polo-box domain binding inhibition; Potency, µM, inactives show max response, negative = inhibition, usual class: inhibitors; P53350; AID 720504; 360,000 tested, 2.8% active; Plk1 PBD binding of FITC phosphopeptide, fluorescence polarization; also: series mostly up to about 57 µM; nearly all actives have a fitted effect of over 65% in size
ALDH1A1 block: blocks purified human ALDH1A1 activity; P00352; Potency, µM (doses to about 75.3 µM), inactives show top-dose activity, negative = inhibition, most hits filed as inhibitors; 220,000 tested, 7.3% active; AID 1030; Purified ALDH1A1, NADH fluorescence, propionaldehyde substrate; active = well fitted inhibition curve with a large enough effect, not every such curve was filed as active; inconclusive = small, poorly fitted or top-dose-only effect, or another doubt; inactive = no such curve, though single readings can be large or run the other way;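 also: plate controls were no enzyme wells and a reference inhibitor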
VP16 counter: Gal4-VP16 reporter inhibition counter-screen; Drosophila S2 Gal4-VP16 UAS-luciferase, luminescence, 20 h; Potency, µM (series often up to 53.6 µM), for inactives: at the top dose activity, negative = inhibition, actives largely listed as inhibitors; 310,000 tested, 3.5% active;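 also: Gal4-VP16 expression switched on by copper sulfate through the metallothionein promoter; nearly all actives have a fitted effect of over 50% in size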
RORg inh: inhibitors of mouse ROR gamma transcriptional activity | P51450 | 310,000 tested, 5.4% active | Potency, µM (series often up to 53.6 µM), without a hit: at the top dose activity change, negative = inhibition, usual class: inhibitors | AID 2551 | Drosophila S2 Gal4-RORgamma UAS-luciferase reporter, 20 h; also: nearly all actives have a fitted effect of over 60% in size
Target sequence (P51450 whole entry, looked up, the tested form may be a part): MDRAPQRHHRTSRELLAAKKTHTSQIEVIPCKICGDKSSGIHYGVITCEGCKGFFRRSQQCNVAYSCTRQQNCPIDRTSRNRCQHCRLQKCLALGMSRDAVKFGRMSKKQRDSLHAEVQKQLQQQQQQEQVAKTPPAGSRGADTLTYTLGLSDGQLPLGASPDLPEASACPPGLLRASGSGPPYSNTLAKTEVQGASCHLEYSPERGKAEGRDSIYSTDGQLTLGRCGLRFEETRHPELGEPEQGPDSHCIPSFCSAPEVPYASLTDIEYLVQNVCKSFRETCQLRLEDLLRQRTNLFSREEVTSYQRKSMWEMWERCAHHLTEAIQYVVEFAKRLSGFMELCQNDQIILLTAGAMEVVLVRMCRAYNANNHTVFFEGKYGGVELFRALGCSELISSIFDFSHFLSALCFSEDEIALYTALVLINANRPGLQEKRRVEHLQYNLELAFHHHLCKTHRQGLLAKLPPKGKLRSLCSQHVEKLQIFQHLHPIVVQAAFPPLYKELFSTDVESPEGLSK
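A Gal4/UAS one-hybrid system in insect cells: metallothionein-promoter Gal4–ROR gamma fusion plus Photinus luciferase reporter. Copper sulfate 700 uM final, 20 hr ambient incubation, luminescent detection after 10 min with reagent.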
Sfp PPTase inh: Sfp phosphopantetheinyl transferase inhibition; Q9F4F7; Biochemical Sfp PPTase activity, qHTS; Potency, µM, inactives show largest response in the series, negative = inhibition, most hits filed as inhibitors; 310,000 tested, 3.5% active; AID 1490;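 also: the enzyme is Sfp with the accession as filed and its product quenches rhodamine fluorescence; 0% = enzyme reaction without inhibitor and -100% = no enzyme wells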
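Step 1, compound plus 15 nM Sfp-PPTase, 15 min, room temperature. Step 2, add rhodamine-CoA (5 uM) and BHQ-2-YbbR (12.5 uM). Step 3, read 525/598 nm fluorescence at 0 and 30 min.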
Numbers without * were called inactive; u = inconclusive; x = no result given; ! = a repeat was not active; [ ] = dose if it differs, or a comment. The list is not random: actives were taken first. Their share in the collection is about 12%. Unless noted, calls follow the shape of the dose curve; as a rule, active = well fitted curve in the direction sought with a large enough effect; inconclusive = small, poorly fitted or top-dose-only effect, or another doubt; inactive = no such curve, though single readings can be large; an effect the other way counts as inactive or inconclusive. Unless noted, % is scaled to controls: 0 for no effect and ±100 for the full control effect; potency is read from the fitted curve at half-maximal effect.

SMILES | PLK1 PBD inh | ALDH1A1 block | VP16 counter | RORg inh | Sfp PPTase inh
COc1ccc(C2=NN(CN3C(=O)C(=O)c4ccccc43)C(c3ccc(C)cc3)C2)cc1 (stereo not drawn) | -11.3% | 0.562µM* | 16.1% | -13.9% | -1.2%
Cc1sc2ncnc(SCC(=O)N3CCCC3=O)c2c1C | -3.4% | 0.1µM* | 5.1% | 4.8% | 1.9%
COc1ccc(C)cc1NC(=O)CN1CCN(S(=O)(=O)c2ccc(Br)cc2)CC1 | -2.1% | 0.159µM* | 0.8% | 13.5% | -0.3%
COc1ccc(-c2nc3cnc(N4CCNCC4)nc3n(-c3ccccc3)c2=O)cc1 | x | u | -6.6% | -18.2% | 0.5%
COc1ccc(NC(=S)N2CCN(C(=O)c3ccco3)CC2)cc1 | -3.7% | x | -10.2% | -2.1% | -0.7%
Cc1ccc(OCc2n[nH]c(=S)n2Cc2ccccc2)cc1 | -17.2% | -0.9% | 6.31µM* | 0.891µM* | 8.0%
CC(C)(C)C(=O)NCCCC(=O)O | x | x | 28.5% | 2.4% | 5.1%
CC(=O)Nc1nc2ccccc2[nH]1 | -2.0% | 3.9% | 16.6% | -10.1% | 17.4%
COc1ccc(/C=C/C(=O)NC(=S)Nc2ccccc2C(=O)NC2CCCCC2)cc1 | -0.3% | -0.1% | -10.8% | 14.1µM* | 5.7%
CCCNC(=S)Nc1ccc2nc(-c3ccccn3)c(-c3ccccn3)nc2c1 | -7.1% | -0.8% | 3.7% | u | 17.8µM*
N#C/C(=C(/O)CN1CCCC1)c1nc(-c2ccccc2)cs1 | -0.2% | -2.5% | 16.3% | 1.3% | 31.6µM*
Fc1ccc(/C=N/n2cnn(Cc3ccccc3Cl)c2=S)cc1 | 23.8µM* | 20µM* | -9.1% | 3.6% | 50.1µM*
CCCNC(=O)C1(C)CCN(C(=O)Cc2ccc(OC)c(OC)c2)C1 (stereo not drawn) | -1.7% | x | x | x | x
COc1ccc(/C=C/c2nnc(NC(=O)CSc3ccc(C)cc3)s2)cc1 | -5.3% | x | u | u | -1.7%
COc1ccc(OC)c(NC(=O)CSc2nnc(-c3ccco3)n2-c2ccc(C(=O)O)cc2)c1 | -12.2% | 25.1µM* | -17.3% | -3.3% | 56.2µM*
COc1cc(OC)cc(-c2noc([C@@H]3O[C@H](CO)[C@@H](O)[C@H]3O)n2)c1 | -1.3% | x | x | x | x
COc1cc(/C=N/NC(=O)COc2ccccc2[N+](=O)[O-])ccc1OC(=O)c1ccco1 | 1.6% | u | 1.7% | -14.0%[10 µM] | -17.2%
CCNc1ccccc(C(=O)/C=C/c2ccc3c(c2)OCO3)c1=O | 23.8µM* | 10µM* | u | 7.94µM* | 44.7µM*
COc1ccc(S(=O)(=O)NC(=O)C2(C)CCN2C(=O)Cc2ccccc2Cl)cc1 (stereo not drawn) | -3.8% | x | x | x | x
COc1ccc(Cn2c(O)c(C=Nc3ccc(OC)cc3)c3ccccc3c2=O)cc1 | -2.4% | u | -11.3% | 3.2% | 6.5%
COc1ccc(Cn2nnnc2CN2CCc3ccccc32)cc1 | 0.8% | u | 4.4% | -22.0% | 5.9%
O=S(=O)(c1ccc(Cl)c(NC(=S)N/N=C/c2c(F)cccc2F)c1)N1CCOCC1 | 3.9% | -15.2% | 1.78µM* | 2µM* | 6.4%
COc1ccc2c(c1)CC(C1(O)C(=O)Nc3ccccc31)C2=O (stereo not drawn) | 2.4% | 31.6µM* | 3.0% | 2.8%[10 µM] | 8.6%
O=C1C=C[C@@H](O)[C@@H]2[C@H]3C(=O)N(c4ccc(F)cc4F)C(=O)[C@@H]3CC[C@@H]12 | x | u | 0.0%[10 µM] | -10.0%[10 µM] | -2.7%
CC(=O)Nc1ccc(-c2ccnc3c2CC(C(=O)NCc2ccccc2)O3)cc1 (stereo not drawn) | -8.4% | x | x | x | x
SMILES | PLK1 PBD inh | ALDH1A1 block | VP16 counter | RORg inh | Sfp PPTase inh
COc1ccc(N(CC(=O)Nc2cc(C)ccc2C)S(=O)(=O)c2ccccc2[N+](=O)[O-])c(OC)c1 | 11.9µM* | -4.1% | -1.4% | 22.1% | -22.8%
COc1ccc(CCC(=O)Nc2ccc(C)c([N+](=O)[O-])c2)cc1 | u | 10µM* | -15.2% | -0.4% | u
O=C(/C=C/c1ccc([N+](=O)[O-])s1)N1CCCC1 | -20.2% | u | 12.6µM* | 6.31µM* | -14.8%
Nc1ccc(S(=O)(=O)NCCS(=O)(=O)O)cc1 | x | -6.0%[13.5 µM] | x | x | x
COc1ccc(NC(=S)N2CCN(C(=O)c3ccco3)CC2)c(OC)c1 | u | 3.2% | 3.5% | 3.9% | 39.8µM*
Nc1nc2n(n1)C(=O)CC(c1ccccc1)N2 (stereo not drawn) | 26.7µM* | -5.3% | -3.1% | -4.1% | 27.7%
CCC(C)(C)NC(=O)CN(C(=O)CCC(=O)Nc1nccs1)c1ccc2c(c1)OCCO2 | -11.9% | x | 17.5% | 2.3% | 13.9%
NC(=O)Nc1nc2ccccc2[nH]1 | x | 3.6% | 2.4% | 2.2% | x
CCCCCCCC/C=C\CCCCCCCC(=O)NCCc1ccc(O)c(O)c1 | 23.8µM* | 2.2% | 17.8µM*! | u | 8.7%
CC(C)(C)CC(=O)NC(=S)NCCc1ccccc1 | -2.1% | -2.0% | 10µM* | 7.08µM* | 8.7%
C=CCOC(=O)C(C(C)=O)C(NC(=O)OC)c1ccc(F)cc1 (stereo not drawn) | x | 20.6%[13.5 µM] | -4.4%[10 µM] | 0.6%[10 µM] | -6.8%
Cc1sc(NC(=O)c2ccco2)c(C(c2cccnc2)N2CCN(C)CC2)c1C (stereo not drawn) | -11.3% | -4.6% | 5.5% | 20.5% | -0.5%
O=C(CNc1cccc2ccccc12)N/N=C/c1ccc[nH]1 | -3.9% | x | 14.1µM* | 5.01µM* | 8.7%
COc1ccc(S(=O)(=O)Nc2cc(Sc3ncn[nH]3)c(O)cc2C)cc1 | -17.5% | x | x | x | x
Cc1c(C)n(CC(O)CN2CCN(C)CC2)c2ccccc12 (stereo not drawn) | -8.0% | x | -9.2% | 0.2% | 2.0%
COc1ccc(/C=C2/CCC(CN3CCOCC3)C2=O)cc1 (stereo not drawn) | 5.32µM* | x | x | x | x
O=C(CSc1nnc(-c2ccco2)n1Cc1ccccc1)c1ccccc1 | -14.4% | u | 11.7% | 21.6%[10 µM] | 56.2µM*
O=C(NCCCN1CCN(CCCNC(=O)c2ccccc2F)CC1)c1ccccc1F | 0.3% | -4.1% | 12.4% | 9.7% | 3.4%
CN(C)c1nc(Cl)nc(N(C#N)CCOc2ccccc2)n1 | -11.2% | 14.1µM* | -2.0% | -18.8% | -3.4%
Cc1ccc(S(=O)(=O)/C=C2\NC(=O)CS2)cc1 | u | u | -4.5% | u | -1.3%
O=c1oc2c(CN3CCOCC3)c(O)c(Cl)cc2c2c1CCCC2 | -16.6% | u | -3.5% | 11.2µM* | 56.2µM*
COc1ccc(OC)c(C(=O)Nc2c(O)ccc3ccccc23)c1 | -22.7% | x | x | x | x
Cc1[nH]c2ccccc2c1/C=N/Nc1nc(Nc2ccc(F)cc2)nc(N2CCOCC2)n1 | u | -13.0% | 5.62µM* | 2.51µM* | 21.1%
Cc1cc(C)n2nc(SCC(=O)N3CCCC(C)C3)nc2n1 (stereo not drawn) | -3.1% | x | x | x | x
OCCN1CCN(c2ncnc3c2ncn3[C@H]2CN(Cc3cccc(C(F)(F)F)c3)C[C@@H](CO)O2)CC1 | 0.2% | x | x | x | x
Nc1c(C(=O)Nc2ccccc2)sc2nc(-c3ccco3)ccc12 | -21.4% | u | 9.1% | 13.7% | 7.94µM*
CCc1ccc(/C=N/NC(=S)NCCc2ccccc2)cc1 | -24.9% | 4.2% | u | 14.1µM* | 8.2%
